The structures appear in SMILES notation.

The first test has as its system Pectobacterium parmentieri SCC3193. In words: DuctApe activity index (growth/respiration on compound as sole nutrient source, blank-subtracted) (activity index (0-3)); higher = stronger utilization of the compound, active = 3 or more. The following applies: nutrient role (plate category): carbon. Here is the method:
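Biolog Phenotype Microarray plates PM1, PM2A (carbon), PM3 (nitrogen) and PM4 (phosphorus/sulfur) inoculated with P. parmentieri SCC3193 in M9-C minimal salts medium with Biolog dye A, and read in the OmniLog for 46 h. Each well was tested in triplicate and the experiment was run twice. DuctApe computed a blank-subtracted activity index (AV, 0-3) from the mean curves; growth is positive at AV >= 3 and negative at AV <= 2.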
`N[C@@H](CCO)C(=O)O` [L-Homoserine]: the DuctApe activity index is 0 (inactive).
Same read-out and setting: under `CC(O)(CC(=O)O)C(=O)O` (stereo unspecified) [Citramalic acid] stands 0 (inactive).
Same read-out and setting: under `O=C(O)c1ccccc1O` [2-Hydroxybenzoic acid] stands 0 (inactive); under `N[C@H](CO)C(=O)O` [D-Serine], 0 (inactive).
In the case of `OC[C@H]1O[C@@](CO)(O[C@H]2O[C@H](CO)[C@@H](O)[C@H](O)[C@H]2O)[C@@H](O)[C@@H]1O` [Sucrose], the DuctApe activity index was 3 (active).
Same read-out and setting: the figure for `O=C[C@@H](O)[C@H](O[C@@H]1O[C@H](CO)[C@H](O)[C@H](O)[C@H]1O)[C@H](O)CO` [3-O-b-D-Galactopyranosyl-D-Arabinose] is 1 (inactive).
On to `CO[C@@H]1O[C@H](C(=O)O)[C@@H](O)[C@H](O)[C@H]1O` [b-Methyl-D-Glucuronic acid], for which the DuctApe activity index is 0 (inactive).
Still for that read-out and setting: under `CC(=O)C(C)=O` [2,3-Butanedione] stands 0 (inactive); under `CCCCCC(=O)O` [Caproic acid], 0 (inactive).
As for `O=C(O)[C@H](O)[C@@H](O)[C@H](O)[C@H](O)CO[C@H]1O[C@H](CO)[C@H](O)[C@H](O)[C@H]1O` [Melibionic acid], the DuctApe activity index was 0 (inactive).
For the compound `OC[C@@H](O)[C@@H](O[C@@H]1O[C@H](CO)[C@H](O)[C@H](O)[C@H]1O)[C@H](O)[C@@H](O)CO` [D-Lactitol], the DuctApe activity index was 0 (inactive).
For the compound `OC[C@H]1OC(O[C@H]2[C@H](O)[C@@H](O)C(O[C@H]3[C@H](O)[C@@H](O)[C@@H](O)O[C@@H]3CO)O[C@@H]2CO)[C@H](O)[C@@H](O)[C@@H]1O` (stereo partly specified) [Dextrin], the DuctApe activity index is 0 (inactive).
The same measure, in the same setting: under `CO[C@@H]1OC[C@@H](O)[C@H](O)[C@H]1O` [b-Methyl-D-Xyloside] stands 0 (inactive); under `O=c1ccn([C@@H]2O[C@H](CO)[C@@H](O)[C@H]2O)c(=O)[nH]1` [Uridine], 1 (inactive).
Consider `N[C@@H](CO)C(=O)O` [L-Serine], for which the DuctApe activity index was 3 (active).
Same read-out and setting: under `N[C@H](CC(=O)O)C(=O)O` [D-Aspartic acid] stands 3 (active); under `N[C@@H](Cc1c[nH]cn1)C(=O)O` [L-Histidine], 0 (inactive); under `CC(=O)N[C@@H]1[C@@H](O)[C@H](O)[C@@H](CO)O[C@@H]1O` [N-Acetyl-D-Glucosamine], 3 (active).
With `O=c1[nH]cnc2c1ncn2[C@@H]1O[C@H](CO)[C@@H](O)[C@H]1O` [Inosine], the DuctApe activity index was 1 (inactive).

The test is the same for the next values; noted with them: nutrient role (plate category): nitrogen.
Turning to `N[C@@H](CCO)C(=O)O` [L-Homoserine], the DuctApe activity index is 0 (inactive).
On the same count and under the same terms, the figure for `C[C@H](N)C(=O)N[C@@H](Cc1cnc[nH]1)C(=O)O` is 0 (inactive); for `N[C@H](CO)C(=O)O` [D-Serine] it is 0 (inactive).
For the compound `NCCc1c[nH]cn1` [Histamine], the DuctApe activity index is 0 (inactive).
On the same count and under the same terms, under `NCCCCN=C(N)N` [Agmatine] stands 0 (inactive); under `N[C@@H](CS)C(=O)O` [L-Cysteine], 0 (inactive).
The same measure, in the same setting: the figure for `O=c1ccn([C@@H]2O[C@H](CO)[C@@H](O)[C@H]2O)c(=O)[nH]1` [Uridine] is 0 (inactive); for `N[C@@H](CO)C(=O)O` [L-Serine] it is 1 (inactive); for `N[C@H](CC(=O)O)C(=O)O` [D-Aspartic acid] it is 2 (inactive).
Consider `N[C@@H](Cc1c[nH]cn1)C(=O)O` [L-Histidine], for which the DuctApe activity index was 0 (inactive).
The same measure, in the same setting: under `CC(=O)N[C@@H]1[C@@H](O)[C@H](O)[C@@H](CO)O[C@@H]1O` [N-Acetyl-D-Glucosamine] stands 3 (active); under `O=c1[nH]cnc2c1ncn2[C@@H]1O[C@H](CO)[C@@H](O)[C@H]1O` [Inosine], 0 (inactive).

Still in this test, the particulars now being: nutrient role (plate category): phosphate & sulphur.
Regarding `Nc1ncnc2c1ncn2[C@@H]1O[C@@H]2COP(=O)(O)O[C@H]2[C@H]1O` [Adenosine 3`,5`-Cyclic Monophosphate], the DuctApe activity index is 0 (inactive).
Still for that read-out and setting: under `NCCOP(=O)(O)O` [O-Phosphoryl-Ethanolamine] stands 1 (inactive).
On the same count and under the same terms, under `C[S+]([O-])CC[C@H](N)C(=O)O` (stereo partly drawn) [L-Methionine Sulfoxide] stands 1 (inactive); under `O=P(O)(O)O[C@H]1O[C@H](CO)[C@@H](O)[C@H](O)[C@@H]1O` [D-Mannose-1-Phosphate], 2 (inactive); under `N[C@@H](CS)C(=O)O` [L-Cysteine], 0 (inactive).
On the same count and under the same terms, the figure for `O=C(O)C(CO)OP(=O)(O)O` [D-2-Phospho-Glyceric acid] is 2 (inactive).
As to `O=P(O)(O)CP(=O)(O)O` [Methylene Diphosphonic acid], the DuctApe activity index is 0 (inactive).
Still for that read-out and setting: under `Nc1ccn([C@@H]2O[C@H](COP(=O)(O)O)[C@@H](O)[C@H]2O)c(=O)n1` [Cytidine 5`-Monophosphate] stands 1 (inactive); under `NC(=O)OP(=O)(O)O` [Carbamyl Phosphate], 1 (inactive); under `N[C@@H](CSCSC[C@H](N)C(=O)O)C(=O)O` [L-Djenkolic acid], 1 (inactive).

The values above are taken from the supplement of paper PMC6518042.
